This passage reports composite z-score and z-score results from PubChem BioAssay.

The source made the active and inactive calls. Unless noted, how the calls were made is not given here.

Test [1] concerns XIP peptide (Xip251-270) binding. The experiment in a line: small-molecule binders of XIP peptide, primary screen, biochemical, small-molecule microarray, fluorescence 635/667 nm, 0.1 µg/mL protein (AID 1182). The note with it: fluorescent protein binding, 635 nm, higher = more signal, called active from +8 up or from −8 down.
The test system of a further test is XIP peptide (Xip251-270). The experiment in a line: small-molecule binders of XIP peptide, primary screen, biochemical, small-molecule microarray, fluorescence 635/667 nm, 0.5 µg/mL protein (AID 1183). The note with it: small-molecule microarray binding, fluorescence 635 nm; higher = more signal.
Test [2] in a line: Plasmodium falciparum growth inhibition, primary screen, strain 3D7, DAPI fluorescence, 100 nL (AID 1184).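 Further: parasites grown inside human red blood cells in medium with human serum.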 The settings on record: P. falciparum 3D7 growth, 3 d, higher = more signal.
For test [3], the target named is Homeobox protein Hox-A13 (Mus musculus) (UniProt Q62424). In words: inhibitors of HoxA13-DNA binding, primary screen, biochemical, fluorescence polarization, labeled oligonucleotide (AID 1185). The note with it: 15 min, higher = more signal, called active from +8 up or from −8 down.
A short description of test [4]: inhibitors of hydroxyurea-induced Chk1 phosphorylation, primary screen, imaging, HeLa, phospho-Chk1 antibody, percent positive cells (AID 1186). The settings on record: hydroxyurea-induced phospho-Chk1 immunofluorescence imaging, higher = more signal.
Test [5] is described as follows: inhibitors of hydroxyurea-induced Chk1 phosphorylation, primary screen, imaging, HeLa, phospho-Chk1 nuclear intensity (AID 1187). The settings on record: hydroxyurea-induced phospho-Chk1 immunofluorescence imaging, higher = more signal.

Sequence of Homeobox protein Hox-A13 (Mus musculus) (Q62424 whole entry, looked up): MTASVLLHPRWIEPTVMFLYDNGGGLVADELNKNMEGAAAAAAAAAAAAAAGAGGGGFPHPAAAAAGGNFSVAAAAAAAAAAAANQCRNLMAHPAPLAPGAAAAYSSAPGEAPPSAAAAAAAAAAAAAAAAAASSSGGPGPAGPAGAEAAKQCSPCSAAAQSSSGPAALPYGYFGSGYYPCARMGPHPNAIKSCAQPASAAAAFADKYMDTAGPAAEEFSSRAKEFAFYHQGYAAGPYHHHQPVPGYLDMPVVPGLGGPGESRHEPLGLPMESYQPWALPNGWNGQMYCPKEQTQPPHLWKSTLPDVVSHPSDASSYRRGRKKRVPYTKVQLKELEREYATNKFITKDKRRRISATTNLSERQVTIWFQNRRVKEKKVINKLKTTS

For `C=CCNC(=O)[C@@H]1[C@H]2C(=O)O[C@H](c3ccccc3)[C@H](c3ccccc3)N2[C@H](c2ccc(OCCO)cc2)[C@@]12C(=O)N(C(=O)OCCOC)c1ccccc12`, the composite z-score is 1.44 (inactive) in test [1] and 0.718 in the test on XIP peptide (Xip251-270). Further, the z-score is -0.643 in test [2], -3.58 (inactive) in test [3], -0.0546 (inactive) in test [4] and 0.0358 (inactive) in test [5].

Consider `CCOC(=O)C[C@H]1[C@H](OC(=O)c2cc3ccccc3oc2=O)[C@@H](NC(=O)Cc2ccc(OC)cc2)c2cc(OCCCO)ccc2N1C(=O)Cc1ccc(OC)cc1`, for which the composite z-score is -0.0664 (inactive) in test [1] and 0.0609 in the test on XIP peptide (Xip251-270). The z-score in test [2] was -0.912; in test [3] it was -5.1 (inactive); in test [4], 0.212 (inactive); in test [5], 0.199 (inactive).

Regarding `COC(=O)[C@@]1(Cc2ccc(F)cc2)[C@H]2c3cc(C(=O)N(C)C)n(Cc4ccc(C(F)(F)F)nc4)c3C[C@H]2CN1C(=O)c1ccccc1`, the values for the composite z-score (in test [1]; with XIP peptide (Xip251-270)) were 0.338 (inactive) and 0.64, respectively. Besides, the z-score in test [2] was -1.68; in test [3], -3.87 (inactive); in test [4], 0.93 (inactive); in test [5] it was 0.563 (inactive).

With `COc1ccc([Si](C)(C)[C@H]2[C@H](CCO)O[C@@]3(C(=O)N(Cc4ccccc4)c4ccc(NC(=O)[C@H](C)O)cc43)[C@@H]2C)cc1`, the composite z-score in test [1] was -0.0359 (inactive); with XIP peptide (Xip251-270), -0.313. For the same compound, the z-score was -2.6 in test [2], -5.67 (inactive) in test [3], -1.59 (inactive) in test [4] and -0.751 (inactive) in test [5].

As for `[N-]=[N+]=NCc1ccccc1[C@H]1OC(c2ccc(OCCCO)cc2)=N[C@@]1(CCS(=O)(=O)c1ccccc1)C(=O)O`, the figures for the composite z-score (in test [1]; in the test with XIP peptide (Xip251-270)) were -0.0179 (inactive) and 0.446, respectively. The z-score in test [2] is 0.0638; in test [3], -5.36 (inactive); in test [4], -0.0059 (inactive); in test [5] it was -0.587 (inactive).

Turning to `CC1C2C(CCCO)=CC(C3C(=O)N(C(N)=O)C(=O)C23)N1Cc1cccc(OC(F)(F)F)c1` (stereo unspecified), the composite z-score was 1.51 (inactive) in test [1] and 0.256 in the test on XIP peptide (Xip251-270). Besides, the z-score in test [2] is -0.128; in test [3], -7.99 (inactive); in test [4], 0.37 (inactive); in test [5] it was 0.181 (inactive).

Take `CCCCCCc1nc(-c2ccc(OC)nc2)c(C)c2c1[Si](C(C)C)(C(C)C)OC2`: the composite z-score was -0.186 (inactive) in test [1] and -0.7 in the test with XIP peptide (Xip251-270). Moreover, the z-score in test [2] was -2.14; in test [3] it was 0.384 (inactive); in test [4], -0.531 (inactive); in test [5], 0.0171 (inactive).

As to `CC(C)(C)OC(=O)N1[C@@H](C=C(Br)Br)COC1(C)C`, the composite z-score in test [1] was 5.39 (inactive); with XIP peptide (Xip251-270), -0.0146. The z-score in test [2] is 0.438; in test [3] it was -0.337 (inactive); in test [4], -0.35 (inactive); in test [5], -0.129 (inactive).

Regarding `Cc1ccc(S[C@]2(C(=O)NC3CC3)CC(=O)N(C3Cc4ccccc4C3)[C@@H]2c2ccc(CO)cc2I)cc1`, the composite z-score in test [1] was 0.406 (inactive); with XIP peptide (Xip251-270), 0.559. Also, the z-score in test [2] was -0.396; in test [3], -2.46 (inactive); in test [4], 0.586 (inactive); in test [5] it was 0.97 (inactive).

As for `O=C1NC(=O)C2C1C=CC(C(O)C1CCCCC1)N2Nc1ccccn1` (stereo unspecified), the composite z-score in test [1] is -0.275 (inactive); in the test with XIP peptide (Xip251-270) it was 0.27. Also, the z-score is 0.582 in test [2], -2.17 (inactive) in test [3], 1.04 (inactive) in test [4] and 1.39 (inactive) in test [5].

As for `O=C(NC1CC1)[C@@H]1c2ccccc2C(=O)N(C2CCCCC2)[C@H]1c1ccc(CO)cc1`, the composite z-score is 0.969 (inactive) in test [1] and 0.647 with XIP peptide (Xip251-270). The z-score in test [2] was -1.1; in test [3] it was -3.16 (inactive); in test [4] it was -0.312 (inactive); in test [5] it was -0.617 (inactive).

Regarding `CN1C(=O)C2C=CC(C(O)c3cccs3)N(N(c3ccccc3)c3ccccc3)C2C1=O` (stereo unspecified), the composite z-score in test [1] was 0.564 (inactive); with XIP peptide (Xip251-270), 0.482. Besides, the z-score is -0.0266 in test [2], -4.42 (inactive) in test [3], 0.557 (inactive) in test [4] and -0.499 (inactive) in test [5].

With `COCCOC(=O)N1C(=O)[C@@]2(c3cc(C#CCNC(N)=O)ccc31)[C@H](c1ccccc1OCCO)N1[C@H](c3ccccc3)[C@H](c3ccccc3)OC(=O)[C@H]1[C@@H]2C(=O)N1CCCCCCC1`, the values for the composite z-score (in test [1]; with XIP peptide (Xip251-270)) were 0.564 (inactive) and 0.824, respectively. For the same compound, the z-score was -2.13 in test [2], 0.831 (inactive) in test [3], -0.0593 (inactive) in test [4] and -0.191 (inactive) in test [5].

Consider `C=CCNC(=O)[C@H]1[C@@H]2C(=O)O[C@@H](c3ccccc3)[C@@H](c3ccccc3)N2[C@@H](c2ccc(OCCO)cc2)[C@]12C(=O)Nc1ccc(C#Cc3ccc(OC)cc3)cc12`, for which the composite z-score was 0.43 (inactive) in test [1] and 0.773 in the test on XIP peptide (Xip251-270). The z-score in test [2] is -2.39; in test [3] it was -0.279 (inactive); in test [4], 0.165 (inactive); in test [5] it was 0.202 (inactive).

For the compound `COC(=O)[C@@]1(Cc2ccc(F)cc2)[C@@H]2C(=CC(=O)[C@H]2CC(=O)C(=O)N2CCCC2)CN1C(=O)c1ccccc1`, the composite z-score in test [1] was 0.47 (inactive); with XIP peptide (Xip251-270) it was 0.839. For the same compound, the z-score in test [2] is -1.72; in test [3], -4.84 (inactive); in test [4], 0.261 (inactive); in test [5] it was 0.278 (inactive).

`CC(C)(C)OC(=O)CC[C@@]1(C(N)=O)N=C(c2ccc(OCCCO)cc2)O[C@@H]1c1ccccc1CN=[N+]=[N-]`: the values for the composite z-score (in test [1]; with XIP peptide (Xip251-270)) were -0.015 (inactive) and 0.297, respectively. Moreover, the z-score in test [2] is 1.1; in test [3], -4.71 (inactive); in test [4] it was 0.3 (inactive); in test [5], 0.317 (inactive).

For `COCCCNC(=O)[C@@]1(c2ccc([N+](=O)[O-])cc2)CC(=O)N(C2CCCCC2)[C@@H]1c1ccc(CO)cc1I`, the composite z-score in test [1] was 0.266 (inactive); in the test on XIP peptide (Xip251-270), 0.728. Also, the z-score in test [2] was -0.768; in test [3], -4.5 (inactive); in test [4], 0.237 (inactive); in test [5], 0.36 (inactive).

`C=C(COC)/C(=C/C[C@@H](OC(=O)c1ccncc1)c1ccccc1OCCO)c1cnc2ccccc2c1`: the composite z-score is 0.882 (inactive) in test [1] and 0.745 in the test with XIP peptide (Xip251-270). Moreover, the z-score is -3.1 in test [2], -4.25 (inactive) in test [3], 0.112 (inactive) in test [4] and -0.291 (inactive) in test [5].

Regarding `COC(=O)[C@@]1(Cc2ccc(F)cc2)[C@H]2c3cc(C(=O)N4CCCC4)n(Cc4ccc(C(F)(F)F)nc4)c3C[C@H]2CN1C(=O)c1ccccc1`, the figures for the composite z-score (in test [1]; with XIP peptide (Xip251-270)) were 0.216 (inactive) and 0.602, respectively. The z-score in test [2] is -0.532; in test [3], -3.29 (inactive); in test [4], 0.278 (inactive); in test [5], 0.554 (inactive).

For `COC(=O)[C@H]1N=C(c2ccc(OCCCO)cc2)O[C@H]1c1ccccc1N=[N+]=[N-]`, the composite z-score was 0.363 (inactive) in test [1] and 0.75 in the test on XIP peptide (Xip251-270). Besides, the z-score in test [2] is -2.1; in test [3], -4.13 (inactive); in test [4] it was -0.0771 (inactive); in test [5] it was 0.193 (inactive).

Turning to `COc1ccc(C(=O)Nc2ccc(CN3C(=O)[C@]4(O[C@H](CC(=O)N(CCO)Cc5ccccc5)[C@@H]([Si](C)(C)c5ccc(OC)cc5)[C@@H]4C)c4ccccc43)cc2)cc1`, the composite z-score in test [1] was 0.321 (inactive); in the test on XIP peptide (Xip251-270), 0.703. Besides, the z-score was -2 in test [2], -1.96 (inactive) in test [3], 0.274 (inactive) in test [4] and 0.337 (inactive) in test [5].

As for `C=CCNC(=O)[C@H]1[C@@H]2C(=O)O[C@@H](c3ccccc3)[C@@H](c3ccccc3)N2[C@@H](c2ccc(O)cc2)[C@]12C(=O)Nc1ccc(C#CCC(C(=O)OC)C(=O)OC)cc12`, the composite z-score in test [1] is 0.835 (inactive); in the test with XIP peptide (Xip251-270) it was 0.764. Also, the z-score was -0.214 in test [2], -2.88 (inactive) in test [3], 0.0976 (inactive) in test [4] and 0.543 (inactive) in test [5].

Consider `COC(=O)[C@@]1(Cc2ccccc2)[C@H]2c3cc(C(=O)N(C)C)n(Cc4ccc(Cl)c(C(F)(F)F)c4)c3C[C@H]2CN1C(=O)c1ccccc1`, for which the results for the composite z-score (in test [1]; in the test with XIP peptide (Xip251-270)) were 0 (inactive) and 0.485, respectively. Further, the z-score in test [2] is -1.47; in test [3], -2.73 (inactive); in test [4], 0.435 (inactive); in test [5], 0.444 (inactive).

With `O=C(O)C1=CC[C@H]2C(=O)N(c3ccccc3)C(=O)[C@@H]12`, the values for the composite z-score (in test [1]; in the test with XIP peptide (Xip251-270)) were 0.688 (inactive) and 0.783, respectively. Further, the z-score in test [2] was 0.0472; in test [3] it was -3.04 (inactive); in test [4], -0.416 (inactive); in test [5], -0.647 (inactive).

As to `C=C(C(=O)CC[C@H](OC(=O)c1ccccc1-c1ccccc1C(=O)O)c1ccc(OCCO)cc1)C(C)C`, the composite z-score in test [1] is 0.0052 (inactive); in the test on XIP peptide (Xip251-270), 0.569. For the same compound, the z-score in test [2] was -2.71; in test [3], -6.36 (inactive); in test [4], -0.0593 (inactive); in test [5], -0.326 (inactive).

For the compound `C=C(COC)C(=O)CC[C@H](OC(C)=O)c1ccccc1OCCO`, the results for the composite z-score (in test [1]; in the test on XIP peptide (Xip251-270)) were -0.245 (inactive) and 0.337, respectively. For the same compound, the z-score in test [2] was -2.64; in test [3] it was -3.78 (inactive); in test [4], -0.201 (inactive); in test [5] it was -0.218 (inactive).
